From PubChem BioAssay
Shiga inhibitor: blocks Shiga toxin action in Vero cells; Vero cells, Shiga toxin protein synthesis inhibition reporter; inhibition, % at 38.7 µM; 290,000 compounds, 9.2% hits; in the data active = inhibition mostly above about 28%, no sharp cut-off; inactive = mostly below about 43%; also: 0% is about no effect
Cycloheximide cs: affects cycloheximide protein synthesis inhibition readout, counter-screen. cell reporter, cycloheximide protein synthesis inhibition counterscreen. max response, %. 300,000 compounds, 12% hits. AID 2314; in the data active = max response mostly above about 13%, no sharp cut-off; inactive = mostly below about 14%; also: read at 38.3 µM for the half of the compounds with a filed dose; 0% is about no effect
SARS PLP yeast: SARS-CoV PLP inhibition in yeast; S. cerevisiae expressing SARS-CoV PLpro, growth rescue; Potency, µM (highest dose often 32.9 µM), for inactives: top-dose activity, positive = growth rescue, actives largely listed as activators; 330,000 compounds, 0.19% hits; AID 485353; calls by dose curve; also: potency is read from the fitted curve at half-maximal effect; 0% is about no effect; nearly all actives have a fitted effect of over 55% in size
NS1 inh: blocks influenza NS1 protein function; Potency, µM (series often up to 46.1 µM), inactives show at the top dose activity, positive = more growth; 270,000 compounds, 0.4% hits; calls by dose curve; also: potency is read from the fitted curve at half-maximal effect; actives are rising curves; nearly all actives have a fitted effect of over 50% in size
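Growth recovery, yeast-based: influenza A NS1 expressed in S. cerevisiae causes slow growth, and suppressors are detected by OD600. The parent strain without NS1 is used as positive control.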
Pf growth 48h: inhibits P. falciparum growth in the first generation, 48 h. 310,000 compounds, 5.9% hits. Potency, µM (doses to about 28.7 µM), without a hit: at the top dose activity change, negative = inhibition, most hits filed as inhibitors. P. falciparum luciferase growth in erythrocytes, 48 h; also: potency is read from the fitted curve at half-maximal effect; % is scaled to controls: 0 for no effect and ±100 for the full control effect
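A one-generation exposure of luciferase-tagged malaria parasites in RPMI 1640/Albumax erythrocyte culture, 37 C and 5% CO2. Inhibition is inferred from decreased luminescence after adding detection reagent.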
Pf growth 96h: P. falciparum growth inhibition at 96 hour, primary screen for plastid delayed-death inhibitors; Potency, µM (titrated, usually from 28.7 µM), without a hit: top-dose activity change, negative = inhibition, actives largely listed as inhibitors; 320,000 compounds, 6.9% hits; P. falciparum luciferase reporter growth, 96 h; also: potency is read from the fitted curve at half-maximal effect; % is scaled to controls: 0 for no effect and ±100 for the full control effect
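Cell-based qHTS: luciferase-tagged P. falciparum in erythrocytes (2% hematocrit, 0.05% parasitemia final) incubated with compounds for 96 hours, 37 C, 5% CO2; luciferase detection reagent then added and luminescence measured.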
An asterisk follows results filed as active; ? = inconclusive; . = not tested or not shown; [ ] = another dose, or the depositor's remark. Shown are actives, neighbours in structure and some others; about 21% of the full set was active somewhere. Unless noted, calls follow the shape of the dose curve; as a rule, active = well fitted inhibition curve with a large enough effect; inconclusive = small, poorly fitted or top-dose-only effect, or another doubt; inactive = no such curve, though single readings can be large or run the other way.

SMILES | Shiga inhibitor | Cycloheximide cs | SARS PLP yeast | NS1 inh | Pf growth 48h | Pf growth 96h
Cc1ccc(OCCNC(=O)c2ccccc2N)cc1 | 27* | 13* | 4% | -4% | 22% | 6%
CC(C)N1CCN(Cc2ccc(-c3ccccc3Cl)o2)CC1CCO (stereo not drawn) | -14 | 1 | 0% | 3% | ? | ?
CCOC(=O)N1CCN(C(=O)c2cc(COc3ccc(F)cc3F)on2)CC1 | 88* | 49* | 2% | -26% | 5% | ?
Cc1[nH]c2ccccc2c1C(=O)C(=O)N1CCN(c2ccccc2Cl)CC1 | -9 | 0 | -9% | -16% | ? | ?
CCOc1cc(/C=C/c2cc(C(F)(F)F)[nH]c(=O)n2)ccc1O | -13 | -3 | 0% | 2% | ? | 22%
COc1cc(/C=C/c2cccc[n+]2C)ccc1OCC(=O)Nc1ccccc1C | -7 | -7 | -1% | -26% | ? | -21%
COc1ccc(NC(=O)Nc2ccccc2OC)cc1 | 61* | 40* | -21% | -47% | 133% | .
O=C(CSc1nnc(-c2ccccc2)o1)N1CCCCC1 | 90* | 18* | 0% | -1% | 91% | ?
COc1cc(CC(=O)Nc2cccc(S(=O)(=O)N(C)c3ccccc3)c2)cc(OC)c1OC | . | . | -9% | . | . | .
Cc1ccc(NC(=O)C(=O)NNC(=O)c2cccs2)cc1 | 38 | 29* | -2% | . | 19% | ?
O=C(Nc1nccs1)c1cc2sccc2n1Cc1ccc(Cl)cc1 | -14 | -9 | 8% | 11% | . | ?
c1coc(CN(Cc2ccco2)c2ncnc3c2oc2ccccc23)c1 | 40 | 19* | -55% | -9%[9.22 µM] | ? | ?
Cc1cccc(N2CCN(c3ccc4cc(S(=O)(=O)N5CCCCC5)ccc4n3)CC2)c1C | -3 | 0 | -1% | 2% | 12µM* | ?
O=C(Nc1ccc2c(c1)OCCO2)C1CCCN(S(=O)(=O)c2cccnc2)C1 (stereo not drawn) | 13 | 1 | 6% | -19% | 2% | ?
C=CCNc1nnc(Cc2ccc(F)cc2)c(=O)[nH]1 | -2 | 5 | -2% | 3% | 5% | 23%
Cc1ccccc1N1CC(C(=O)Nc2ccncc2)CC1=O (stereo not drawn) | . | . | -2% | . | -12% | 13µM*
CCOC(=O)C1CCN(C(=O)C(=O)c2cn(CC(=O)N3CCCCCC3)c3ccccc23)CC1 | 8 | -3 | 1% | 18% | 12µM* | 10µM*
COC(=O)C(Cc1ccccc1)NC(=O)C12CC3CC(CC(C3)C1)C2 (stereo not drawn) | -16 | -9 | 22% | -1% | 7% | -26%
Cc1nn(-c2ccc(C(=O)O)cc2)c(N)c1-c1ccccc1 | 23* | 28* | -3% | 10% | 164% | 40%
CCc1noc(C)c1C(=O)Nc1ccc(Cl)c(S(=O)(=O)N2CCCCC2)c1 | . | . | 1% | . | 9.3µM* | ?
CC(=O)c1ccc(OCCn2cnc3ccccc32)cc1 | 38 | 9 | 11% | 15% | 16% | 48%
Cc1ccnc(N(C(=O)Nc2ccccc2)C2=NCC(C)(C)S2)c1 | 59* | 43* | 0% | 4% | 49% | 2%
CCC1CCCCN1S(=O)(=O)c1ccc(C(=O)Nc2nnc(C3CC3)o2)cc1 (stereo not drawn) | -14 | -4 | 13% | -53% | 13µM* | ?
CCCc1cc(C(=O)Nc2cc(OC)c(Cl)cc2OC)no1 | 12 | -3 | -3% | -34% | . | 55%
Cn1c(-c2ccc(C(C)(C)C)cc2)n[nH]c1=S | 59* | 36* | -14% | -2% | 60% | -21%
SMILES | Shiga inhibitor | Cycloheximide cs | SARS PLP yeast | NS1 inh | Pf growth 48h | Pf growth 96h
Cc1cccc(C)c1NC(=O)COc1cccc(/C=N/NC(=O)C(=O)NCc2ccccc2)c1 | -11 | -1 | -1% | 4% | ? | 0%
CC1CCN(CC(=O)Nc2ccc3c(c2)OCO3)CC1 | . | . | -4% | . | -7% | 39%
Cc1c(F)cccc1NS(=O)(=O)c1ccc2c(c1)NC(=O)CO2 | -11 | -7 | -4% | . | ? | 476%
N#Cc1sc(NCc2ccccc2)nc1Cl | 18 | 19 | -1% | . | -3% | ?
Cn1c(CO)cnc1SCc1ccc([N+](=O)[O-])cc1 | 5 | 6 | 1% | 3% | 31% | 3%
CN(C)C/C=C(\c1ccc(Br)cc1)c1cccnc1 | . | . | . | -6% | 15µM* | ?
Cc1ccc2nc(NC(=O)COC(=O)c3ccccn3)sc2c1 | 119* | 36* | -3% | . | 167% | 147%
CCOC(=O)c1cn[nH]c1N | 6 | -2 | 1% | 5% | 0% | 65%
COc1nc(-c2ccccc2)ccc1-c1noc(-c2cccnc2)n1 | 3 | 8.7* | 14% | -10% | 0% | 0%
CCC(=O)Nc1nnc(S(=O)(=O)N(C)c2ccccc2)s1 | 42 | -1 | 1% | 2% | 25% | ?
CN(C)CCCNC(=S)Nc1ccc(-c2ccccc2)cc1 | -5 | 1 | -1% | 0% | ? | ?
COc1ccc(CC(=O)N2CCN=C2SCc2cccc([N+](=O)[O-])c2)cc1 | -5 | 9 | 0% | . | 10µM* | ?
Cc1ccc(S(=O)(=O)N2CCOCC2)cc1NC(=O)CN1C(=O)NC(C)(c2ccc(Cl)cc2Cl)C1=O (stereo not drawn) | . | . | 1% | . | . | .
CCn1c(/C=C/Nc2ccccc2)[n+](CC)c2ccc(Cl)cc21 | -4 | -4 | 2% | -9% | ? | 8.3µM*
C[C@@H]1CCCCCCCCC(=O)OCCN(C(=O)OC(C)(C)C)[C@H](C)CCCCCCCCC(=O)OCCN(C(=O)OC(C)(C)C)[C@H](C)CCCCCCCCC(=O)OCCN(C(=O)OC(C)(C)C)[C@H](C)CCCCCCCCC(=O)OCCN1C(=O)OC(C)(C)C | . | . | -1% | . | . | .
Fc1ccc(-c2ccc(CNCc3ccccn3)o2)cc1 | . | 25* | 0% | -1% | 47% | -17%
CCOC(=O)C1CCN(C(=O)CCc2c(C)nc3cc(-c4ccccc4)nn3c2C)CC1 | 36 | 1 | 0% | -4% | . | 13%
O=C1C2C(C(=O)N1/N=C/c1ccco1)C1C=CC2C12CC2 (stereo not drawn) | 17 | 4 | 5% | 7% | 28% | 43%
CCN(CC)CCN(Cc1cc2cc3c(cc2[nH]c1=O)OCO3)C(=S)NC | . | -3 | ? | 1% | ? | -13%
CCOC(=O)C1CCCN(C(=O)CCC(=O)Nc2ccc3nc(N4CCOCC4)cc(C)c3c2)C1 (stereo not drawn) | 21 | 24* | -6% | -46% | 10% | -14%
C#CCNC(=O)C1=C[C@@H](c2ccc(C(F)(F)F)cc2)C[C@@H](OCCCCO)O1 | 4 | 2 | -3% | 1% | ? | ?
C(=C\c1ccncc1)/c1ccccc1 | 34 | 36* | -2% | -2% | ? | ?
Cc1ccc2nc(Nc3nc(-c4ccccc4)cc(=O)[nH]3)nc(C)c2c1 | -17 | -3 | 3% | 12% | ? | ?
O=C(C[C@@H]1C/C=C\C[C@H](NC(=O)OCC2c3ccccc3-c3ccccc32)C(=O)O[C@H](c2ccccc2)CNC1=O)NCCO | . | . | 0% | . | . | .
COc1cccc(C(=O)N(C)CC2CCN(CCc3cccc(C(F)(F)F)c3)CC2)c1 | -1 | -2 | 3% | 22% | -22% | ?
